# Screening results from PubChem.
# In the library only some 19% were active in any assay of this set; here they are far more common.
# HT1080 IDH1KD tx = toxicity to HT-1080 IDH1 knockdown cells (counter line); HT-1080 IDH1 knockdown viability, ATP luminescence, 48 h; AID 686971; hit rate 2% among 360,000; Potency, µM (titrated, usually from 46.1 µM), actives largely listed as cytotoxic
#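 Luminescent ATP read-out (CellTiter-Glo, 10 min at room temperature) after 48 h compound exposure at 37 °C gave viability of IDH1-knockdown HT-1080 cells. Activity was normalised to DMSO and cell-free wells, then fitted as concentration-response curves.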
# DT40 TDP1 CPT = growth inhibition of DT40 Tdp1-/-;hTDP1 cells with camptothecin (screen for TDP1 inhibitors). chicken DT40 Tdp1-/-;hTDP1 cells + 20 nM CPT, ATP luminescence, 48 h. hit rate 12% among 420,000. Potency, µM (series often up to 46.2 µM), most hits filed as inhibitors; also: nearly all actives have a fitted effect of over 55% in size
#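 Chicken DT40 Tdp1-/- cells stably complemented with human TDP1 were seeded at 400 cells/well in medium containing 20 nM camptothecin, exposed to pin-transferred compounds, and grown at 37 °C for at least 48 hr. Viability was read as ATP luminescence.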
# DT40 TDP1 no CPT = qHTS for Inhibitors of human tyrosyl-DNA phosphodiesterase 1 (TDP1): qHTS in cells in absence of CPT; Potency, µM (titrated, usually from 46.2 µM), usual class: inhibitors; DT40 Tdp1-/- hTDP1 cells, no CPT, ATP luminescence, 48 h; hit rate 15% among 420,000; also: nearly all actives have a fitted effect of over 55% in size
#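 Seeded 400 DT40-hTDP1 cells/well (vehicle DMSO, no 20 nM CPT); pinned compounds; ≥48 hr at 37 °C; CellTiter-Glo luminescence as viability measure.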
# KB-V1 cytotox = KB-V1 MDR subline cytotoxicity; KB-V1 MDR cells viability, CellTiter-Glo, 72 h; Potency, µM (series often up to 46.1 µM), usual class: cytotoxic; AID 1347076; hit rate 3.4% among 400,000; also: nearly all actives have a fitted effect of over 60% in size
#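 Luminescent ATP read-out (CellTiter-Glo, 10 min) measures survival of drug-selected KB-V1 MDR cells after 72 h, 37 degrees C compound exposure. Medium: phenol-red-free DMEM, 10% FBS. Values from fitted concentration-response curves.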
# HT1080NT lethal = kills 2HG-producing HT-1080-NT fibrosarcoma cells | HT-1080-NT fibrosarcoma viability, CellTiter-Glo ATP luminescence, 48 h | Potency, µM (highest dose often 46.1 µM), most hits filed as cytotoxic | hit rate 1.6% among 360,000;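 also: NT is the 2HG producing partner of a matched IDH1 knockdown line; nearly all actives have a fitted effect of over 55% in size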
#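 Read-out is CellTiter-Glo luminescence after 10 minutes at room temperature, following 48 hours' compound treatment of HT-1080-NT cells (750 cells/well, RPMI, 5% FBS, 37 degrees C).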
# KB-3-1 cytotox = kills parental KB-3-1 adenocarcinoma cells. KB-3-1 viability, CellTiter-Glo ATP luminescence, 72 h. Potency, µM (highest dose often 46.1 µM), actives largely listed as cytotoxic. hit rate 1.4% among 400,000. AID 1347075; also: nearly all actives have a fitted effect of over 60% in size
#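 Multi-concentration cytotoxicity screen in KB-3-1 cells grown in DMEM lacking phenol red with 10% FBS. After 72 h at 37 °C with compound, ATP-dependent luminescence was recorded.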
# Numbers stand for hits; 0 = inactive; ? = inconclusive; - = no result shown; ! = not active in a repeat; [ ] = remark or other dose. Calls follow the shape of the dose curve; as a rule, active = well fitted curve in the direction sought with a large enough effect; inconclusive = small, poorly fitted or top-dose-only effect, or another doubt; inactive = no such curve, though single readings can be large; an effect the other way counts as inactive or inconclusive.
SMILES,HT1080 IDH1KD tx,DT40 TDP1 CPT,DT40 TDP1 no CPT,KB-V1 cytotox,HT1080NT lethal,KB-3-1 cytotox
CC(C)(C)C(=O)NC1(C(F)(F)F)NC(=O)N(c2ccccc2F)C1=O (stereo not given),0,0,0,0,0,0
CCOC(=O)c1cc2c(=O)n3ccccc3nc2n(CC2CCCO2)c1=NC(C)=O (stereo not given),0,0,0,?,0,0
Cc1cc(C)cc(NC(=O)CCCn2c3ccccc3c(=O)c3ccccc32)c1,-,?,23.1µM,?,-,?
CC(C)Cc1nn2c(=O)cc(COC(=O)c3ccc(NC(=O)CCc4ccccc4)cc3)nc2s1,-,0,0,-,-,-
CCOc1ccccc1-n1nnc(S(=O)(=O)c2ccc(C)cc2)c1N,-,?,12µM,?,-,0
CN1C(=O)CC(c2cn(Cc3ccccc3)c3ccccc23)C1=O (stereo not given),0,0,0,?,0,0
CCOC(=O)c1c(C)[nH]c(C)c1C(=O)Cn1nnc(-c2ccccc2C)n1,0,15µM,?,16µM,0,0
COc1ccccc1N(C(=O)c1snc(C(N)=O)c1N)C(C(=O)NC1CCCCC1)c1cccc(OC)c1OC (stereo not given),0,?,16.4µM,0,0,0
CCCC(=O)N1CCc2cc(OC)c(OC)cc2C1COc1ccccc1OC (stereo not given),0,?,18µM!,0,0,0
CCCNC(=O)N(C)C[C@H]1Oc2ncc(Br)cc2C(=O)N([C@H](C)CO)C[C@H]1C,0,0,0,0,0,0
COc1cc(Nc2ccc(C)cc2)c([N+](=O)[O-])nc1[N+](=O)[O-],3.16µM,2.06µM,2.59µM,5.8µM,3.16µM,?
CCOc1ccccc1N=Nc1c(C)[nH]n(C(N)=S)c1=O,0,?,15µM,?,0,0
COc1cccc(-c2ncc3ccccc3c2COC(=O)CCC(=O)O)c1,0,0,0,?,0,0
S=C1SCN(Cc2ccccn2)CN1Cc1ccco1,16µM,6.5µM,5.8µM,?,?,0
N#C/C(=C\c1c[nH]c2ccccc12)C(N)=O,0,?,?,0,0,0
O=S(=O)(c1ccccc1)[C@@]1(c2ccccc2)C[C@@H]2ON=C(c3cccc(Br)c3)[C@@H]2C1,0,4.6µM,3.7µM,0,0,?
CC(O)(c1ccc(F)c(F)c1)c1nc(-c2cc3ccccc3o2)cs1 (stereo not given),?,?,14.6µM,0,?,0
COc1cc(CNc2ccc3[nH]c(=O)[nH]c3c2)cc(Br)c1OCC(=O)NC(C)(C)C,?,?,?,0,?,0
CCCc1cc(=O)[nH]c(SCC(=O)NCC2COc3ccccc3O2)n1 (stereo not given),0,0,0,0,0,0
CC(=O)c1cccc(Nc2nc(-c3ccccc3)nc3ccccc23)c1,?,?,?,0,0,0
COc1ccc(C(=O)C[n+]2cccc3cccc(O)c32)cc1,-,0,0,0,-,0
CCCCN(C(=O)c1cccc(S(=O)(=O)N2CC(C)OC(C)C2)c1)c1c(N)n(CC(C)C)c(=O)[nH]c1=O (stereo not given),0,0,0,0,0,0
CCn1ncc([N+](=O)[O-])c1C(=O)Nc1ccc(C)c(C)c1,0,0,0,0,0,0
CC1CCN(S(=O)(=O)c2ccc(NC(=O)C3CCCCC3C(=O)O)cc2)CC1 (stereo not given),0,?,?,0,0,0
COc1cc2oc(=O)cc(CN3CCN(c4ccccc4F)CC3)c2cc1Cl,0,?,?,0,0,0
SMILES,HT1080 IDH1KD tx,DT40 TDP1 CPT,DT40 TDP1 no CPT,KB-V1 cytotox,HT1080NT lethal,KB-3-1 cytotox
COc1cc(NC(=O)CCc2c(C)nc3nc(C)nn3c2C)cc(OC)c1,0,0,0,0,0,0
Cc1cc(-c2ccnc(-n3ncc(C(=O)NCC4CCCO4)c3C3CC3)n2)c(C)s1 (stereo not given),-,0[9.04 µM],?,-,-,-
COc1ccc(C(C)=O)cc1CSc1nc(NCCc2ccccc2)c2ccccc2n1,-,18µM,10µM,-,-,-
CC[n+]1c(/C=C/C=C/N(C(C)=O)c2ccccc2)sc2ccccc21,?,?,20.6µM,?,?,16.4µM
CC/C(=N\NC(=S)Nc1cc(C)ccc1C)c1ccc(OC(F)F)cc1,0,?,16µM,?,0,0
Cc1cccc(N(CC(=O)NC2CCCC2)C(=O)CNC(=O)c2ccco2)c1C,0,0,0,0,0,0
COc1cc(OC)cc(-c2cc3nc(C)c(CCC(=O)Nc4ccc(F)c(Cl)c4)c(C)n3n2)c1,-,18µM,16µM,-,-,-
COC(=O)c1cc(C(=O)Nc2nc3ccccc3[nH]2)cc([N+](=O)[O-])c1,?,0,23µM,0,0,0
O=C(/C=C/c1cccc([N+](=O)[O-])c1)OCC1CCCO1 (stereo not given),0,0,0,0,0,0
Cc1ccc(CCNC(=O)c2ccc(CS(=O)(=O)Cc3ccccc3F)o2)cc1,0,?,16.4µM,5.8µM!,0,0
COc1ccc(-c2cccc(NC(=O)c3ccco3)c2)nn1,0,?,26µM,0,0,0
COc1ccc(N(C(=O)c2snc(C(N)=O)c2N)C(C(=O)NC2CCCC2)c2cccs2)c(OC)c1 (stereo not given),0,?,20.6µM,0,0,0
COC(=O)C(C)NC(=O)C12CC3CC(C1)CC(c1ccc(C)cc1)(C3)C2 (stereo not given),0,?,0,0,0,0
COc1cc(OC)c(C2SCCS2)c(OC)c1,0,0,0,0,0,0
COC(=O)c1ccccc1NC(=O)CC(=O)Nc1ccccc1C(=O)OC,0,0,?,0,0,0
CCOC(=O)N(C)c1c(CC)nc2c(OCc3ccccc3C)cccn12,0,?,15µM,16µM,0,?
COC(=O)/C=C1\SC(=Nc2ccccc2)NC1=O,0,0,0,0,0,0
Cc1csc2nc(COC(=O)CNC(=O)c3ccc(F)cc3)cc(=O)n12,-,0,0,0,-,0
Cc1ncc([N+](=O)[O-])n1CC(=O)Nc1cc(Cl)ccc1Cl,0,0,0,0,0,0
CCc1nc2c(cnn2-c2ccc(C)cc2)c(=O)n1Cc1ccccc1,-,?,?,0,-,0
COc1ccc(CN2C(=O)/C(=C/c3ccncc3)SC2=S)cc1,?,23.1µM,9.2µM,0,?,0
CC(SC(C)C(=O)NN=Cc1cccc(F)c1)C(=O)NN=Cc1cccc(F)c1 (stereo not given),0,?,?,0,0,0
O=C(Nc1ccc(Cl)cc1F)c1cc(S(=O)(=O)NC2CCCCCC2)ccc1F,-,21µM,?,0,-,0
COc1cc(CNc2ccc3[nH]c(=O)[nH]c3c2)cc(Br)c1OCc1ccccc1F,?,10µM,21µM,?,0,0
COc1cccc(OC)c1OC(=O)c1ccccc1,0,0,0,0,0,0
COc1ccc(-c2cc(C(=O)Nc3cccnc3)c3ccccc3n2)cc1OC,0,23µM,23µM,9.2µM,0,?
